About 83,000 compounds went through this panel and 20% of them were active in at least one assay; those are over-represented in the sample as a whole.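 Single-dose data. Exposure time 48 hours. Values below 10 considered active.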 Active and inactive are the calls of the source.
Tests used:
Assay in all cases: NCI-60 one-dose screen, 48 h (100 = growth as untreated, 0 = no growth, -100 = all killed)
Conditions in all cases: 10 µM unless noted
[1] = test system: RPMI-8226 leukemia
[2] = test system: OVCAR-8 ovarian
[3] = test system: OVCAR-5 ovarian
[4] = test system: SK-OV-3 ovarian
[5] = test system: OVCAR-3 ovarian
[6] = test system: HS 578T breast
[7] = test system: NCI/ADR-RES ovarian
[8] = test system: T-47D breast
[9] = test system: MDA-MB-435 melanoma
[10] = test system: SW-620 colon
[11] = test system: MCF7 breast
[12] = test system: HCT-116 colon
[13] = test system: HCC-2998 colon
[14] = test system: KM12 colon
[15] = test system: OVCAR-4 ovarian
[16] = test system: IGROV1 ovarian
[17] = test system: BT-549 breast

Row | Structure (SMILES) | growth [1] | growth [2] | growth [3] | growth [4] | growth [5] | growth [6] | growth [7] | growth [8] | growth [9] | growth [10] | growth [11] | growth [12] | growth [13] | growth [14] | growth [15] | growth [16] | growth [17]
1 | CCCOc1nc(SCCC)nc2c1cnn2-c1ccccc1 | 152% (inactive) | 99.2% (inactive) | 89.2% (inactive) | 106% (inactive) | 94.8% (inactive) | 126% (inactive) | 96% (inactive) | 115% (inactive) | 104% (inactive) | 103% (inactive) | 101% (inactive) | 105% (inactive) | 99.6% (inactive) | 105% (inactive) | – | – | –
2 | NC(=O)c1ncn(C2OC(CO)C(O)C2O)n1 (centres undefined) | – | 87.5% (inactive) | 95.2% (inactive) | 87.9% (inactive) | 95.1% (inactive) | 86.4% (inactive) | 88.6% (inactive) | 84.6% (inactive) | 107% (inactive) | 70.9% (inactive) | 80.8% (inactive) | 57.5% (inactive) | 92.8% (inactive) | 98.3% (inactive) | 87.8% (inactive) | 4.17% (active) | 96.8% (inactive)
3 | O=S(=O)(c1ccc(N/N=C\c2ccccc2)cc1)c1ccc(N/N=C/c2ccccc2)cc1 | 85.6% (inactive) | 30.3% (inactive) | 84.7% (inactive) | 74% (inactive) | 72.2% (inactive) | – | 53.1% (inactive) | 56% (inactive) | 68.8% (inactive) | 74% (inactive) | 62.9% (inactive) | 52.6% (inactive) | 66.4% (inactive) | 66.9% (inactive) | 44.7% (inactive) | 72.1% (inactive) | 105% (inactive)
4 | O=S(=O)(c1cccc(NC2=Nc3cccc4cccc2c34)c1)N1CCCC1 | 48.8% (inactive) | 83.7% (inactive) | 100% (inactive) | 84.1% (inactive) | 84.3% (inactive) | 76.8% (inactive) | 66% (inactive) | – | 29.3% (inactive) | 64.4% (inactive) | 51.4% (inactive) | 62.8% (inactive) | 79.5% (inactive) | 71.7% (inactive) | 46.9% (inactive) | 80% (inactive) | 48% (inactive)
5 | Cn1c(COC(=O)NCCn2ccnc2)nc2c(N3CCOCC3)nc(-c3ccccc3)nc21 | -29.4% (active) | -12.9% (active) | -91% (active) | 50.2% (inactive) | -89.7% (active) | -33% (active) | -1.95% (active) | – | -91.2% (active) | -68.8% (active) | -67% (active) | -74.6% (active) | – | -69.3% (active) | -87.8% (active) | -96% (active) | -78.2% (active)
6 | COc1cccc(/C=C2\COc3ccc(-c4ccccc4)cc3C2=O)c1 | -31.4% (active) | 3.02% (active) | 49.6% (inactive) | 74.3% (inactive) | -44% (active) | -9.75% (active) | 5.38% (active) | – | -25.8% (active) | -55.6% (active) | -3.38% (active) | -23.8% (active) | 19.4% (inactive) | -37.3% (active) | 65.2% (inactive) | 4.34% (active) | –
7 | CC(C)(C)CC(C)(C)Nc1c(-c2ccc3c(c2)OCO3)nc2cnccn12 | 69.7% (inactive) | – | 91.2% (inactive) | 92% (inactive) | 92.5% (inactive) | 88.5% (inactive) | 87.7% (inactive) | 84.2% (inactive) | 99.1% (inactive) | 109% (inactive) | 74.1% (inactive) | 5.36% (active) | 93.7% (inactive) | 96.2% (inactive) | 86.9% (inactive) | 72.1% (inactive) | 82.2% (inactive)
8 | CNC(=O)Nc1ccc(-c2nc(N3CCOCC3)nc3c2cnn3C2CCOCC2)cc1 | 8.13% (active) | 0.163% (active) | 1.59% (active) | – | 1.45% (active) | -24.9% (active) | 4.44% (active) | – | -26.6% (active) | 12% (inactive) | 1.06% (active) | 12.7% (inactive) | 13.5% (inactive) | 12.8% (inactive) | – | -27.6% (active) | -15.4% (active)
9 | C(=N\Nc1ncc(-c2cc3cc4c(cc3o2)OCO4)s1)/c1c[nH]c2ccccc12 | -22.4% (active) | -12.1% (active) | 9.56% (active) | – | -44.4% (active) | -6.98% (active) | 10.7% (inactive) | -3.93% (active) | -31.6% (active) | -33.9% (active) | -0.831% (active) | -1.24% (active) | -3.45% (active) | -29.8% (active) | -12.9% (active) | -43.8% (active) | -56.9% (active)
10 | O=C(Nc1ccc2cc3ccc(NC(=O)N4CCCCCC4)cc3nc2c1)N1CCCCCC1 | -36.8% (active) | -28.3% (active) | 4.88% (active) | -36.7% (active) | -69.2% (active) | -33.2% (active) | 36.7% (inactive) | -30% (active) | -82.4% (active) | -56.3% (active) | -45.9% (active) | -53.1% (active) | -63.7% (active) | -65.9% (active) | -44.8% (active) | -48.5% (active) | –
11 | CCCN=C(N)c1ccc(NC(=O)c2ccc(C(=O)Nc3ccc(C(N)=NCCC)cc3)cc2)cc1 | 90.6% (inactive) | – | 94.8% (inactive) | 95.6% (inactive) | 102% (inactive) | 102% (inactive) | 98.4% (inactive) | 77.6% (inactive) | 90.2% (inactive) | 104% (inactive) | 87.8% (inactive) | 92.2% (inactive) | 109% (inactive) | 95.5% (inactive) | 99.7% (inactive) | 96.6% (inactive) | 93.9% (inactive)
12 | Cc1ccc(Nc2cc(=S)nc(N)[nH]2)cc1C | 100% (inactive) | 97.4% (inactive) | 100% (inactive) | – | 115% (inactive) | 98.6% (inactive) | 105% (inactive) | 89.2% (inactive) | – | 96.7% (inactive) | 88.5% (inactive) | 90.1% (inactive) | – | 102% (inactive) | 108% (inactive) | 96% (inactive) | 95.9% (inactive)
13 | CS(=O)(=O)Nc1cc(-c2ccc3ncnc(Nc4ccc5[nH]ncc5c4)c3c2)cnc1Cl | 102% (inactive) | 86% (inactive) | 59.8% (inactive) | 76% (inactive) | 59.2% (inactive) | 21.7% (inactive) | 91.2% (inactive) | – | – | 90.8% (inactive) | 38.5% (inactive) | 92.2% (inactive) | 92% (inactive) | 102% (inactive) | 84.7% (inactive) | 42.5% (inactive) | 69.3% (inactive)

Source: PubChem BioAssay (NCI)
